Screens from PubChem.
rCAG RNA binder = binders of r(CAG) RNA repeats, primary screen, biochemical, fluorescence; inhibition, % at 3 µM; r(CAG) RNA repeat, TO-PRO-1 dye displacement fluorescence; actives 1.3% (n = 370,000);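 active = inhibition above the plate cutoff, the mean of all test compounds on that plate plus 3 SD, cut at about 35% in these data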;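 also: higher means more dye released from RNA so lower well fluorescence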
NadD inh = inhibitors of S. aureus NadD, primary screen, biochemical, colorimetric, uHTS. Nicotinate-nucleotide adenylyltransferase NadD (Staphylococcus aureus N315). purified NadD enzyme, colorimetric absorbance read-out. inhibition, % at 20 µM. actives 0.78% (n = 360,000); in the data active = inhibition above about 26%
bovine MsrA act = bovine MsrA enzyme activators, primary screen, biochemical, absorbance, HTS. actives 0.3% (n = 360,000). activation, % at 10.6 µM. Methionine sulfoxide reductase A (Bos taurus). purified bovine MsrA, absorbance read-out; in the data active = activation above about 7.5%
MsrA inhibitor = bovine MsrA enzyme inhibitors, primary screen, biochemical, absorbance, HTS; Methionine sulfoxide reductase A (Bos taurus); purified bovine MsrA, absorbance read-out; inhibition, % at 15.5 µM; actives 0.75% (n = 360,000); AID 651718, 2012; in the data active = inhibition above about 4.5%
MsrA activ conf = bovine MsrA activators, retest, confirmation, biochemical, absorbance, HTS | shares compounds with bovine MsrA act | purified bovine MsrA, absorbance read-out | activation, % at 10.6 µM | actives 12% (n = 1,000) | AID 602270, 2012; in the data active = activation above about 4%;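 also: enzyme coupled to thioredoxin and thioredoxin reductase with NADPH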
Hits are given with their value; i = inactive; nt = not tested or not shown. Sampled rows, rich in hits. Any-hit rate of the full collection: about 2.7%.

SMILES	rCAG RNA binder	NadD inh	bovine MsrA act	MsrA inhibitor	MsrA activ conf
O=C(NCc1cccc(Cl)c1)c1ccc(CS(=O)Cc2ccc(Cl)cc2)o1 (centres undefined)	i	i	i	i	nt
CC(=O)OC(C(=O)N1CCOCC1)c1c(F)cccc1F (centres undefined)	i	i	i	i	nt
COc1ccc(NC(=O)CSCC(=O)N(C)Cc2ccc(Cl)c(Cl)c2)cc1	i	i	11	i	i
COC(=O)c1sccc1NC(=O)CC1C(=O)NCCN1C(=O)Nc1ccc(C(F)(F)F)cc1 (centres undefined)	i	i	i	i	nt
CCCCC[C@@H](C)N1C[C@H](COCc2ccccc2)Oc2cc(N3CC[C@H](O)C3)ccc2S1(=O)=O	i	i	i	i	nt
O=S(=O)(Nc1cccc(-c2nc3cccnc3s2)c1)c1cccs1	i	i	i	i	nt
CCCCc1nnc(NC(=O)CCS(=O)(=O)c2ccc(Cl)cc2)s1	i	i	i	i	nt
CO[C@@]1(NC(=O)CSCC#N)C(=O)N2C(C(=O)O)=C(CSc3nnnn3C)CS[C@@H]21	52	i	i	i	nt
O=C1CSC(=S)N1N=Cc1c(O)ccc2ccccc12	i	34	i	i	nt
O=C(NCc1cccnc1)C(=O)NCC1OCCCN1S(=O)(=O)c1ccccc1 (centres undefined)	i	i	i	i	nt
N#CC(c1ccccc1)c1cnccn1 (centres undefined)	i	i	i	i	nt
O=C(NCc1ccccc1)c1cc(C2CCCCN2C(=O)c2ccccc2)on1 (centres undefined)	i	i	i	i	nt
N/C(=N\OC(=O)c1ccccc1)C(C(=O)NOC(=O)c1ccccc1)C1CCCCC1 (centres undefined)	i	i	i	i	nt
CC(C)CNc1ncnc2c1ncn2[C@H]1CN(CCN2CCOCC2)C[C@@H](CO)O1	i	i	i	i	nt
CCC(Sc1nc2ccccc2[nH]1)C(=O)Nc1cc(C)on1 (centres undefined)	i	i	i	i	nt
COc1ccc(CC(=O)Nc2sc3c(c2C(N)=O)CCCC3)cc1	i	i	8.4	i	i
COc1ccc(Cc2c(-c3ccccc3)nc3ccc(Cl)cn23)c(C)c1	i	i	i	i	nt
Cc1c(NC(=O)C2CCCN(S(=O)(=O)c3ccc(Br)s3)C2)c(=O)n(-c2ccccc2)n1C (centres undefined)	i	nt	nt	nt	nt
Cc1ccc(OCC(=O)Nc2cc(-c3nn4c(C)nnc4s3)ccc2C)cc1	i	i	9.7	i	i
CC(=O)Nc1ccc(-c2noc(-c3csc([C@@H]4C[C@H](O)[C@@H](CO)O4)n3)n2)cc1	i	i	i	i	nt
Cc1cc(C(=O)OCC(=O)Nc2sc3c(c2C#N)CCC(C)C3)c2ccccc2n1 (centres undefined)	i	i	i	i	nt
CC(Sc1nnc(-c2ccco2)n1C)C(=O)NC1CCCC1 (centres undefined)	i	i	17	i	i
CCN(Cc1ccccc1)S(=O)(=O)c1cc(C(=O)NC2CCCCCC2)ccc1OC	i	i	i	i	nt
COc1cccc(CC(=O)OCC(=O)c2cc(OC)c(OC)c(OC)c2)c1	i	i	8.7	i	i
CNC(=S)NNC(=O)CSCc1c(Cl)cccc1Cl	i	i	i	i	nt
SMILES	rCAG RNA binder	NadD inh	bovine MsrA act	MsrA inhibitor	MsrA activ conf
O=C(NC(=S)NCc1ccccc1)c1cccc(Cl)c1	i	i	i	i	nt
Cc1ccccc1C(=O)N(Cc1ccccn1)CC1CCCO1 (centres undefined)	i	nt	nt	nt	nt
O=C(NCc1ccccc1)c1ccc2c(=O)n(CC3CCCO3)c(=S)[nH]c2c1 (centres undefined)	i	i	13	i	i
O=c1sc(N2CCN(c3ccc(F)cc3)CC2)nc2ccsc12	i	i	7.8	i	i
CCC(CO)NCc1cc(OC)c(OCC(=O)NCCc2ccccc2)cc1Br (centres undefined)	i	i	9.0	i	i
O=C(CSc1ccc(Cl)cc1)NN=C1CCCCCC1	i	i	9.0	i	i
CC(=O)C1=C(O)C(CSCc2ccccc2)N(C)C1=O (centres undefined)	i	i	i	i	nt
C[C@H]1CN([C@@H](C)CO)C(=O)c2cc(-c3ccccc3F)cnc2O[C@@H]1CN(C)C(=O)NC1CCCCC1	i	i	i	i	nt
COc1ccc(/C=N/NC(=O)c2c(C)nc3ccccn23)cc1[N+](=O)[O-]	i	i	i	i	nt
CC(C)(C)CN1CCN(CC#Cc2ccccc2)CC1CCO (centres undefined)	i	i	i	i	nt
COc1ccc(-c2nnc(SCC(=O)NCc3ccco3)o2)cc1	i	i	i	i	nt
CCC(C)Sc1nc2ccccc2c(=O)[nH]1 (centres undefined)	i	i	15	i	i
C1CCCC(NC2=NCCO2)CCC1	nt	i	9.5	nt	i
Cc1ccc(-c2noc(COc3ccccc3C)n2)cc1	i	i	8.1	i	i
O=C(Nc1nc2ncccn2c1-c1ccc(F)cc1)C1CC1	i	nt	nt	nt	nt
CS(=O)(=O)c1ccc2nc(NC(=O)c3cc([N+](=O)[O-])cc([N+](=O)[O-])c3)sc2c1	i	i	11	i	i
CCCOC(=O)c1ccc(NC(=O)CN(C)Cc2cccs2)cc1	i	i	9.9	i	i
CC(=O)Nc1ccc(-c2ccnc3c2CC(C)(C(=O)Nc2cccc(OC(F)(F)F)c2)O3)cc1 (centres undefined)	i	i	i	i	nt
NS(=O)(=O)c1ccc(NC(=O)NC2CC(=O)N(c3ccc4c(c3)OCCO4)C2)cc1 (centres undefined)	i	i	11	i	i
COc1ccc(C(=O)CSc2nc3ccccc3n2CC(=O)NC(C)(C)C)cc1	i	i	9.7	i	i
CCN1CCN(C(=O)Nc2ccc(Cc3ccc(NC(=O)N4CCN(CC)CC4)cc3)cc2)CC1	i	i	8.2	i	i
CC1=C(C(=O)OC(C)C)C(c2cccc(F)c2)N2C(=O)C(C)SC2=N1 (centres undefined)	i	i	9.8	i	i
O=C(NCSc1ccnc(SCNC(=O)c2ccc(F)cc2)n1)c1ccc(F)cc1	i	i	8.5	i	i
CCOC(=O)N1CCN(S(=O)(=O)c2ccc(C(=O)NNc3nc4ccc(Cl)cc4s3)cc2)CC1	nt	i	i	nt	nt
N#CC1=C(SCC(=O)NC2CC2)NC(=O)C(C#N)C12CCCCC2 (centres undefined)	i	i	i	i	nt
SMILES	rCAG RNA binder	NadD inh	bovine MsrA act	MsrA inhibitor	MsrA activ conf
S=c1nc(-c2ccco2)[nH][nH]1	i	i	8.2	i	i
CCCn1c(C(C)Nc2nc(-c3ccc(C)cc3)cs2)nc2cc(Cl)c(Cl)cc21 (centres undefined)	i	i	i	i	nt
CN(C)c1ccc(C=c2c3ccccc3n3c2cc(-c2ccccc2)[n+]3C)cc1	i	i	9.8	i	i
COc1ccc(CSCC(=O)Nc2ccc(S(=O)(=O)N3CCCCCC3)cc2)cc1	i	i	8.8	i	i
O=C(C[n+]1ccc2ccccc2c1)c1cccc2ccccc12	i	i	i	i	nt
O=[N+]([O-])c1cccc2c(N3CCCC3)ccnc12	i	i	20	i	12
COc1ccc(Cl)cc1NC(=O)CN(C)CC(=O)Nc1ccc(Br)cc1	i	i	8.9	i	i
O=C(NCCN1CCOCC1)c1ccccc1Cl	i	i	17	i	i
